D3 antag = antagonists of human D3 dopamine receptor | actives 2.5% (n = 360,000) | max response, negative = inhibition, % | P35462 | D3R cells, DiscoveRx beta-arrestin luminescence, antagonist mode; stronger effect = lower value | AID 652054; in the data active means max response below about -50%; inconclusive means no clear call, values can overlap the other calls; further: on the % scale 0 is the no-effect control and ±100 the full control effect
Target sequence (P35462 whole entry, looked up): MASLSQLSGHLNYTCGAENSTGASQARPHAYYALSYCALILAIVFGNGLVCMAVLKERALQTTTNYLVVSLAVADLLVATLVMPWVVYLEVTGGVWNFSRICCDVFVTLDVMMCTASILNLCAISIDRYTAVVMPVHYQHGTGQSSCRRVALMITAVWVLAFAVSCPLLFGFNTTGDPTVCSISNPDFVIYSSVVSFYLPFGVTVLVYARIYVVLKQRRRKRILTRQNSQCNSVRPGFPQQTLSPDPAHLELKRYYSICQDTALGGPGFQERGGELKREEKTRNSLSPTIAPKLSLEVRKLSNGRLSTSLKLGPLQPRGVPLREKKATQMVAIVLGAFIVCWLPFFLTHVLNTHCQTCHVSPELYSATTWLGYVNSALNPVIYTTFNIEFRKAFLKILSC
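Cells expressing the human receptor were seeded at 1500 cells/well, incubated overnight at 37 degrees C in 5% CO2, then exposed to library compounds with dopamine controls for 90 minutes at 37 degrees C before luminescent detection.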
KB-3-1 tox = kills parental KB-3-1 adenocarcinoma cells; KB-3-1 viability, CellTiter-Glo ATP luminescence, 72 h; Potency, µM (series often up to 46.1 µM), usual class: cytotoxic; actives 1.4% (n = 400,000); AID 1347075; further: potency means the concentration at half of the fitted maximal effect; on the % scale 0 is the no-effect control and ±100 the full control effect; nearly all actives have a fitted effect of over 60% in size
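Luminescent ATP read-out (CellTiter-Glo) measures survival of drug-naive KB-3-1 cells after 72 h compound exposure at 37 °C. Titration series was screened from lowest to highest concentration, with DMSO vehicle plates as background controls.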
MCF10A rereplic = DNA re-replication induction in MCF 10a cells; MCF 10A DNA re-replication, Hoechst nuclear intensity, 48 h; Potency, µM (series often up to 46.1 µM), inactives show at the top dose activity, positive = re-replication, most hits filed as activators; actives 2.9% (n = 350,000); further: potency means the concentration at half of the fitted maximal effect; % of control where 0% means no effect; nearly all actives have a fitted effect of over 50% in size
SW480 rereplic = induces DNA re-replication in SW480 colon adenocarcinoma cells | SW480 DNA re-replication, Hoechst DNA content imaging, 48 h | Potency, µM (series often up to 46.1 µM), for inactives: at the top dose re-replication activation, usual class: activators | actives 1.8% (n = 340,000); further: potency means the concentration at half of the fitted maximal effect; % of control where 0% means no effect; nearly all actives have a fitted effect of over 55% in size
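Treated cells incubate 48 hr (37 C, 5% CO2), are stained 40 min with Hoechst, and nuclear fluorescence is enumerated; a rise in nuclei with high DNA signal marks re-replication.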
KB-V1 MDR tox = kills drug-selected multidrug resistant KB-V1 cells. KB-V1 MDR cells viability, CellTiter-Glo, 72 h. actives 3.4% (n = 400,000). Potency, µM (top dose mostly 46.1 µM), actives largely listed as cytotoxic; further: potency means the concentration at half of the fitted maximal effect; on the % scale 0 is the no-effect control and ±100 the full control effect; nearly all actives have a fitted effect of over 60% in size
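Drug-selected KB-V1 cells, grown in DMEM lacking phenol red with 10% FBS, receive compound titrations; after three days at 37 degrees C, surviving cell ATP is quantified by CellTiter-Glo luminescence and responses normalized and curve-fitted.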
D3 ag = agonists of human D3 dopamine receptor. max activation, %. actives 0.58% (n = 410,000). D3R DiscoveRx beta-arrestin cells, luminescence, 90 min. AID 652048; in the data active means max activation above about 30%; further: 0% is about no effect
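Agonist-mode cell screen: cells plated at 1500/well and incubated overnight at 37 °C, then exposed to library compounds for 90 min at 37 °C. Detection reagent was added for 30–60 min at room temperature, and luminescence was read.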
* = called active by the depositor; i = inactive; ? = inconclusive; · = no result shown; [ ] = remark or other dose. An excerpt weighted towards active compounds, which were near 8.9% of everything screened. Unless noted, the call rests on the fitted dose curve; in most records, active means well fitted curve in the direction sought with a large enough effect; inconclusive means small, poorly fitted or top-dose-only effect, or another doubt; inactive means no such curve, though single readings can be large; an effect the other way counts as inactive or inconclusive.

SMILES | D3 antag | KB-3-1 tox | MCF10A rereplic | SW480 rereplic | KB-V1 MDR tox | D3 ag
CCCn1c(SCC(=O)c2cc(C)n(-c3cc(C)on3)c2C)n[nH]c1=O | 11 | i | 8% | 0% | ? | 31*
CC12CCC(=O)CC1CCC1C2CCC2(C)C1CCC2(O)C(=O)CO (configuration not stated) | -18 | i | 0% | 5% | i | -3
Cc1oc2ncnc(N3CCOCC3)c2c1C(=O)NCc1ccccc1 | · | · | · | · | · | 4
COc1ccc(-n2nc(C(=O)Nc3ccc(Cl)cn3)c3c4ccccc4n(C)c3c2=O)cc1Cl | · | i | · | · | ? | -18
CC(C)Oc1ccc(CNC(=O)CC(c2ccccc2)c2cc(Cl)ccc2O)cc1 (configuration not stated) | 32 | i | ? | 18% | 23µM* | 16
O=C(Nc1cccc(Cl)c1Cl)c1csc([C@@H]2O[C@H](CO)[C@H](O)[C@H](O)[C@H]2O)n1 | ? | i | · | · | ? | -3
CCCOc1cccc(C2C(C(=O)c3cc4ccccc4o3)=C(O)C(=O)N2c2cc(C)on2)c1 (configuration not stated) | 0 | ? | 5.8µM* | 26% | i | 2
CC(Oc1cccc(Cl)c1)C(=O)Nc1ccc(S(=O)(=O)N(C)C2CCN(C)CC2)cc1 (configuration not stated) | 0 | i | ? | 13% | 23µM* | -3
CN1CCN(C(=O)c2ccc3ccccc3c2)CC1 | -83* | i | 1% | -2% | i | -61
Cc1ccc2c(=O)n3c(nc2c1)C(C)NC(=O)c1cccnc1-3 (configuration not stated) | 20 | i | · | · | ? | 5
COc1ccc(C(=O)CSc2nnc(NC(=O)C3CC(=O)N(c4ccccc4)C3)s2)cc1 (configuration not stated) | -2 | i | 6% | 2.9µM* | i | 3
CN(CCOCCOc1ccc(Cl)cc1Br)Cc1ccccc1 | -64* | i | 5% | 6% | ? | -18
S=C(c1ccc(Cl)cc1)N1CCN(Cc2ccccc2)CC1 | -69* | i | 29% | -10% | i | -24
CN(Cc1ccc(OC(F)F)cc1)C(=O)/C=C/c1ccc(S(=O)(=O)N2CCOCC2)cc1 | 2 | i | 11% | -6% | i | -4
CSCC[C@@H](C(=O)NCCCCCCCCCCC(=O)N1CCN(C(=O)OC(C)(C)C)CC1)n1cc(CCO)nn1 | 77 | ? | 7% | 3% | i | 24
CCCn1nc(NC(=O)CC(C)C)c2cc3ccccc3nc21 | 15 | i | ? | 1% | 5.2µM* | 7
Cc1nc(NC(=O)CN(C)S(=O)(=O)c2ccc(Br)cc2)sc1C | -12 | i | -2% | -5% | 18µM* | -12
Cc1c(NC2(c3nnnn3-c3ccc(Br)cc3)CCCCC2)c(=O)n(-c2ccccc2)n1C | -10 | i | 4% | 3% | 3.7µM* | -4
CC[C@@]12C(=O)N(c3cccc(Cl)c3)C(=O)N1[C@H](c1cccc(C)c1)[C@@H]1C(=O)N(Cc3ccccc3)C(=O)[C@@H]12 | ? | i | 2% | -19% | i | 2
CC(=O)c1ccc(N2CCN(C(=O)c3cc4c(s3)-c3ccccc3OC4)CC2)cc1 | · | i | · | · | 16µM* | -8
COc1ccc(OCc2ccc(-c3nc(C#N)c(N4CCC(C)CC4)o3)o2)cc1 | · | ? | · | · | i | -11
C=CCn1c(=O)c2c3c(sc2n2c(Nc4ccc(C(=O)OCC)cc4)nnc12)CCCC3 | ? | i | 11% | 13µM* | i | -1
COc1cccc(C(C)=C2SC(=S)NC2=O)c1 | -26 | i | 5% | -3% | 21µM* | -20
COc1ccc(NC(=O)C2Cc3c(-c4cccc(C(N)=O)c4)ccnc3O2)cn1 (configuration not stated) | -28 | ? | · | · | i | 0
Cc1cc(=O)oc2cc(OCCc3ccccc3)ccc12 | -8 | 21µM* | 10% | -2% | i | -2
SMILES | D3 antag | KB-3-1 tox | MCF10A rereplic | SW480 rereplic | KB-V1 MDR tox | D3 ag
Cc1ccc(CCNC(=O)CCSCc2ccccc2F)cc1 | · | · | · | · | · | 4
Cc1ccccc1CC(=O)NC1CCN(Cc2ccccc2)CC1 | -27 | i | 0% | 13% | i | -22
C=CCCC1(C)C(=O)N(c2ccccc2)c2ccccc21 (configuration not stated) | 2 | ? | ? | 18µM* | ? | 8
CCn1c(=O)c(=O)[nH]c2cc(C(=O)NC3CCCc4ccccc43)ccc21 (configuration not stated) | -2 | 10µM* | ? | ? | i | 0
COc1ccccc1/C=C1\C=Cc2ccccc21 | · | i | · | · | i | ·
COC(=O)c1nc(-c2ccc(C)cc2)oc1N(C)C | -6 | i | 5% | -4% | ? | -1
CCOc1ccc(NC(=O)C2CCC(CNS(=O)(=O)c3ccc(Br)s3)CC2)cc1 (configuration not stated) | · | i | · | · | i | -4
Cc1nc2cc(NS(=O)(=O)c3c(C)c(C)cc(C)c3C)ccc2s1 | -1 | 13µM* | 21% | -1%[9.22 µM] | 11µM* | 0
CCOCCCNC(=O)c1ccc(C2SCC(=O)N2Cc2ccccc2)cc1 (configuration not stated) | 19 | i | 2% | -2% | 5.8µM* | -1
Cc1ccc(-c2ccc(=O)n(CC(=O)Nc3ccc4c(c3)OCCO4)n2)cc1 | 1 | i | ? | -23% | i | -1
CCOC(=O)c1noc2ncnc(N3CCN(c4ccccc4OC)CC3)c12 | · | ? | · | · | ? | -11
CCOC(=O)c1c(C)[nH]c(C(=O)COC(=O)c2oc3ccc(OC)cc3c2C)c1C | -13 | 16µM* | -1% | -10% | 10µM* | 3
Cc1cccc(-c2nnc3n(CCc4ccccc4)c(=O)c4ccccc4n23)c1 | · | ? | · | · | i | 4
CCCS(=O)(=O)N1CC(=O)N(c2ccc(Cl)cc2C)C(C)(C(=O)NC2CCCC2)C1 (configuration not stated) | · | i | · | · | i | -11
CCc1ccc2c(c1)CCCN2C(=O)c1ccccc1C(=O)O | -68* | ? | 9% | 7% | ? | -50
COc1ccc(C(CNC(=O)c2ccc(F)cc2)N2CCCC2)cc1 (configuration not stated) | · | · | · | · | · | -31
Cn1c(=O)c2[nH]c(Cc3cccc4ccccc34)nc2n(C)c1=O | 30 | i | 4% | -2% | ? | 36*
O=C(Cc1ccccc1)NC1CC(=O)N(c2ccc3c(c2)OCCO3)C1 (configuration not stated) | · | i | · | · | i | 5
O=C(NCc1cccnc1)c1ccc(COc2ccccc2Cl)cc1 | 24 | i | 5% | ? | i | 2
CNC(=O)C(=O)NCC1CCCN1S(=O)(=O)c1cccs1 (configuration not stated) | 7 | i | 7% | 23µM* | i | 5

Screening results (PubChem)
